G9a block: G9a (human) methyltransferase inhibition | actives 8.8% (n = 350,000) | G9a H3K9 monomethylation, AlphaScreen, 2 h | Potency, µM (titrated, usually from 102 µM), without a hit: at the highest dose activity, negative = inhibition, most hits filed as inhibitors | AID 504332; further: potency means the concentration at half of the fitted maximal effect; nearly all actives have a fitted effect of over 75% in size
Target sequence (Q96KQ7 913-1193 limits assumed): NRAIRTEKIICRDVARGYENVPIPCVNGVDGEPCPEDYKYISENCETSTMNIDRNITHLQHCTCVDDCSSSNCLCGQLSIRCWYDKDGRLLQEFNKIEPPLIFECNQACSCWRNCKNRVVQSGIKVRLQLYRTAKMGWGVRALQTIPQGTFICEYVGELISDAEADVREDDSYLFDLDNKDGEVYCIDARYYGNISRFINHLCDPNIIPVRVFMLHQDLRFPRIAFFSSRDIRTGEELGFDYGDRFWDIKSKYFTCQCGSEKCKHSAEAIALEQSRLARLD
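AlphaScreen detection with an anti-monomethyl H3K9 antibody quantified product after a 2 h room-temperature reaction containing 500 nM biotinylated H3K9 peptide, 20 µM SAM and 20 nM enzyme, which had been preincubated 15 min with compound.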
Tau fluor counter: counter-screen for tau fibril formation inhibitors; tau K18 P301L Alexa594 fluorescence, heparin fibrillization; Potency, µM (titrated, usually from 57.7 µM), without a hit: top-dose activity change, negative = decrease; actives 0.93% (n = 280,000); further: potency means the concentration at half of the fitted maximal effect; nearly all actives have a fitted effect of over 55% in size
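Human K18 P301L tau (15 uM unlabeled plus 0.24 uM Alexa 594-labeled, final) in 100 mM sodium acetate pH 7 was mixed with compound and 20 uM heparin and incubated 6 hr at 37 C.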
Tau ThT inhib: tau fibrillization inhibition (ThT binding); P10636; recombinant tau K18 P301L, heparin-induced fibrillization, ThT fluorescence; Potency, µM (series often up to 57.4 µM), for the others: at the top dose activity, negative = inhibition, most hits filed as inhibitors; actives 2.1% (n = 270,000); AID 1460; further: potency means the concentration at half of the fitted maximal effect; nearly all actives have a fitted effect of over 55% in size
Target sequence (P10636 561-689 P618L limits assumed): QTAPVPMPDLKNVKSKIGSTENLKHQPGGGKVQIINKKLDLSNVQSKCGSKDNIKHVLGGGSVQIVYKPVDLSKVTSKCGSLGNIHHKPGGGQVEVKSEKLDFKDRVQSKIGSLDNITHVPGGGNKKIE
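Using a mix of unlabeled (15 uM) and Alexa 594-labeled (0.24 uM) tau K18 P301L, heparin-triggered fibrillization over 6 hr at 37 C was scored by ThT fluorescence.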
Sfp inh: blocks B. subtilis Sfp PPTase activity | Q9F4F7 | Biochemical Sfp PPTase activity, qHTS | Potency, µM, for the others: largest response in the series, negative = inhibition, most hits filed as inhibitors | actives 3.5% (n = 310,000);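 further: the enzyme is Sfp with the accession as filed and its product quenches rhodamine fluorescence; potency means the concentration at half of the fitted maximal effect; 0% = enzyme reaction without inhibitor and -100% = no enzyme wells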
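Step 1, compound plus 15 nM Sfp-PPTase, 15 min, room temperature. Step 2, add rhodamine-CoA (5 uM) and BHQ-2-YbbR (12.5 uM). Step 3, read 525/598 nm fluorescence at 0 and 30 min.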
FBPA coupling cs: counter-screen for Giardia aldolase inhibitors: coupling enzyme system; AID 2472; coupling enzyme system counterscreen, AmpLite Red fluorescence; activity change, negative = inhibition, % at 58.2 µM, hits read low; actives 0.67% (n = 290,000); in the data active means activity change below about -30%
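Fluorescence at 525 nm excitation and 598 nm emission measured inhibition of the coupled detection system without aldolase. Compounds (at 57.5 uM final) were preincubated 10 min at room temperature with coupling enzyme reagent before a 20 min substrate/AmpLite Red step.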
Tau fibril FP: tau fibrillization inhibition (FP). P10636. K18 P301L tau heparin fibrillization, Alexa594 FP, 6 h. Potency, µM (series often up to 57.7 µM), inactives show at the top dose activity, negative = inhibition, usual class: inhibitors. actives 0.39% (n = 280,000). AID 1468; further: potency means the concentration at half of the fitted maximal effect; nearly all actives have a fitted effect of over 55% in size
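K18 P301L tau (15 uM unlabeled/0.24 uM Alexa 594-labeled, final) + compound + heparin 20 uM final; 100 mM NaOAc pH 7; 6 hr 37 C; ThT 30 uM final added, 1 hr RT; FP ex 555/em 632 nm.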
The depositor's hits bear a star; ? = inconclusive; . = not tested or not shown; ! = not confirmed by another sample; [ ] = dose if it differs, or a comment. Shown are actives, neighbours in structure and some others; about 11% of the full set was active somewhere. Unless noted, the call rests on the fitted dose curve; in most records, active means well fitted curve in the direction sought with a large enough effect; inconclusive means small, poorly fitted or top-dose-only effect, or another doubt; inactive means no such curve, though single readings can be large; an effect the other way counts as inactive or inconclusive. Unless noted, on the % scale 0 is the no-effect control and ±100 the full control effect.

SMILES | G9a block | Tau fluor counter | Tau ThT inhib | Sfp inh | FBPA coupling cs | Tau fibril FP
CNC(=O)/C=C1\NC(C)(C)Cc2ccccc21 | -20%[12.7 µM] | -5% | ? | 50µM* | 1 | 4%
C[C@H](NCc1c[nH]c2ccccc12)c1ccccc1 | -2%[0.501 µM] | . | . | 5% | 1 | .
Cc1ccc(-c2c3c(nc4sc(C(N)=O)c(N)c24)CCCC3)o1 | 45µM* | -29% | ? | 32µM* | -4 | -1%
O=C1CSCC(=O)N1Cc1ccc(Cl)cc1Cl | 8% | . | . | 0% | -3 | .
CN(CC(=O)Nc1cccc(Cl)c1)S(=O)(=O)c1ccc2[nH]c(=O)oc2c1 | 7% | . | . | -4% | 5 | .
Cc1cccc(N2CCN(C(=O)CCS(=O)(=O)c3ccc(Br)cc3)CC2C)c1 (centres undefined) | 25µM* | -20% | ? | -9% | 1 | ?
COc1ccc(Cn2ccc3nc(C)c(C(=O)NCc4ccc(SC)cc4)cc3c2=O)cc1 | 0%[59 µM] | -8% | 3% | . | . | -4%
COc1ccccc1C(=O)NC(=O)COC(=O)CNC(=O)c1ccc(Cl)cc1Cl | 50µM* | . | . | . | . | .
CCCOC(=O)c1ccccc1 | 21%[59 µM] | 2% | -1% | -5% | 0 | 7%
CC(=Nc1cccc(C)c1)c1sc2ccccc2c1O | -22% | ? | ? | -5% | 3 | 13%
CCOC(=O)C1CCN(Cc2ccc(O)c(OC)c2)CC1 | 32µM* | 10% | 9% | -4% | 8 | 5%
O=C(O)C/C(=C\c1ccc(N2CCOCC2)c([N+](=O)[O-])c1)c1nc2ccccc2s1 | ? | -13% | 14µM* | -9% | 1 | -2%
COc1ccc(S(=O)(=O)CCC(=O)Nc2c(C)cccc2C)cc1 | 40µM* | . | . | -19% | 1 | .
O=C(CN1CCN(C2CCCCC2)CC1)NCCC1=CCCCC1 | . | 4% | -4% | 79µM* | -6 | 1%
Cn1c(=O)n(C)c2cc(S(=O)(=O)Nc3ccccc3C(=O)O)ccc21 | 8% | 7% | 6% | 20% | 12 | 1%
COc1ccc(CNC(=O)CN2C(=O)COc3ccc(S(=O)(=O)Nc4ccccc4)cc32)cc1 | -27%[59 µM] | ? | -7% | . | . | 4%
NS(=O)(=O)c1ccc(N2C(=O)C(=O)/C(=C(/O)c3ccccc3)C2c2ccc(Cl)cc2)cc1 (centres undefined) | 50µM* | -16% | -12% | 10% | 14 | -6%
Cc1cc(C)c(C#N)c(SCc2nnc(-c3ccccc3)o2)n1 | -9%[59 µM] | -20% | -12% | -11% | 15 | -2%
CCOC(=O)C(Sc1nnc(-c2ccncc2)o1)C(C)=O (centres undefined) | 7.9µM* | -10% | ? | -1% | 4 | -10%
CCc1cc2c(nc1CC)CCN(CC/C(C)=N/OC[C@@H](O)[C@@H]1O[C@@H]3OC(C)(C)O[C@@H]3[C@H]1O)C2 | . | 0%[11.6 µM] | -3%[11.5 µM] | -5% | 3 | 1%[11.6 µM]
Cc1ccccc1Nc1c(-c2ccc(N3CCOCC3)cc2)nc2cccc(C)n12 | 14µM* | ? | ? | . | . | 7%
Nc1nc(Nc2ccccc2F)sc1C(=O)c1ccc(Cl)cc1 | ? | 16µM*[quencher] | 25µM* | . | . | -2%
CC(=O)c1ccc(NC(=O)Nc2ccc3c(c2)N(C)C(=O)CS3)cc1 | -7% | 13µM*[quencher] | ? | -16% | 1 | -3%
O=C(NCC1CCCCC1)c1cccc([N+](=O)[O-])c1 | . | . | . | -5% | 2 | .
O=C(O)Cc1sc(NC2CCCCC2)nc1-c1ccc(Cl)cc1 | 40µM* | . | . | -14% | 7 | .
SMILES | G9a block | Tau fluor counter | Tau ThT inhib | Sfp inh | FBPA coupling cs | Tau fibril FP
CCN(CC)C(=O)Cn1nnc(-c2ccc(S(C)(=O)=O)cc2)n1 | ? | 6% | -1% | 19% | 1 | 6%
Cc1ccc(CSc2nnc(-n3c(=O)c(C#N)cc4c(=O)n5cc(C)ccc5nc43)s2)cc1 | 0%[59 µM] | ? | 6% | . | . | -2%
Cc1cc(C2=NNC(=NCCc3ccccc3)SC2)c(C)n1-c1c(C)n(C)n(-c2ccccc2)c1=O | -11%[59 µM] | -21% | ? | -23% | -3 | -9%
COc1ccc(S(=O)(=O)N2CCC(N3CCCCC3)CC2)cc1 | ? | -3% | -12% | ? | 1 | -1%
C/C=C/C=C/C(=O)N1CC2(CC(c3cccc(NC(=O)/C=C/C)c3)=NO2)C[C@@H]1C(N)=O (some centres undefined) | ? | 9% | 7% | 28µM* | 1 | -9%
CCC(=O)CC(NC(=O)OC)c1ccccc1 (centres undefined) | . | -5%[11.6 µM] | -6%[11.5 µM] | 2% | 0 | -10%[11.6 µM]
O=C(Cn1c(-c2cccs2)cc2ccccc21)NCc1ccccc1Br | -22%[59 µM] | -9% | 1% | . | . | 3%
COc1ccc(CC(=O)NCCC(C)C)cc1S(=O)(=O)N1CCOCC1 | -7% | 1% | -4% | 18% | 0 | -3%
Cc1cc2ccccn2c1C(=O)c1ccc(C#N)cc1 | ? | . | . | 9% | 0 | .
S=c1[nH]nc(COc2ccccc2)n1Cc1ccccc1 | 3.5µM* | -24% | -16% | -13% | 1 | ?
CCc1nnc(N/N=C/c2ccc(-c3ccc([N+](=O)[O-])cc3)o2)n1N | ? | ? | 1.8µM* | ? | -37* | ?
Cc1c2ccccc2c(CSC(=N)N)c2ccccc12 | . | -28% | 13µM* | 45µM* | -5 | ?
CCN1C(=O)/C(=C\c2ccc(-c3ccc([N+](=O)[O-])cc3OC)o2)SC1=Nc1cccc(C(=O)O)c1 | 11µM* | ? | 14µM* | 25µM* | 0 | -17%
CCCCN1C(=O)C(O)=C(C(C)=O)C1c1ccccc1 (centres undefined) | 50µM* | -5% | -7% | 6% | -12 | 2%
Cc1nc2ccccc2c(=O)n1NC(=O)COc1ccccc1 | -43%[12.7 µM] | 6% | 3% | 2% | 3 | 5%
Cc1nc(S/C(=C\c2ccc(OCc3ccccc3Cl)cc2)C(=O)O)n[nH]1 | -8%[0.0925 µM] | ? | ? | 4% | 5 | 5%
COc1ccc(N2CCN(C(C)C(=O)N3CCc4ccccc43)CC2)cc1 (centres undefined) | 40µM* | . | . | 1% | 3 | .
COC(=O)c1ccc(C2Nc3cccc4cccc(c34)N2)cc1 | 28µM* | 14µM*[quencher] | 14µM* | ? | -10 | ?
NC1(C(=O)O)C[C@H](C(=O)O)[C@H](C(=O)O)C1 (some centres undefined) | 26%[59 µM] | -10% | -5% | 50µM*! | 0 | 1%
Cc1ccc(N/N=C/c2ccc3c(c2)OCCO3)cc1Cl | 8.9µM* | 9% | 8% | -10% | 0 | 3%
CC(C)(C)OC(=O)N1CCC(c2c(C(=O)NCCN3CCC(Cc4ccccc4)CC3)cnn2-c2cccc(Cl)c2)CC1 | -28%[59 µM] | -10% | ? | . | . | -7%
COC(=O)c1[nH]c2c(c1C)C(=O)CC(c1ccc(OC)c(OC)c1)C2 (centres undefined) | 6% | . | . | -7% | 3 | .
Cc1ccc(C2=C(O)c3ccccc3C(=O)C2=O)cc1 | . | . | . | -2% | -14 | .
